Our source for the outcome and AC50 values is PubChem BioAssay (EPA / NIEHS).

The target in experiment [1] is D(1A) dopamine receptor (Homo sapiens) (UniProt P21728). In words: NVS_GPCR_hDRD1: NovaScreen (NVS) G Protein-Coupled Receptor Assay for human Dopamine Receptor D1 (DRD1) (AID 2283269). In a few lines: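 HEK293-derived receptor preparation; radioligand competitive displacement; 1 h; filtration + scintillation counting. DMSO = negative control/baseline. Primary: 25 uM, duplicate; secondary: concentration–response for actives.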
Chain of D(1A) dopamine receptor (Homo sapiens) (P21728 whole entry, looked up): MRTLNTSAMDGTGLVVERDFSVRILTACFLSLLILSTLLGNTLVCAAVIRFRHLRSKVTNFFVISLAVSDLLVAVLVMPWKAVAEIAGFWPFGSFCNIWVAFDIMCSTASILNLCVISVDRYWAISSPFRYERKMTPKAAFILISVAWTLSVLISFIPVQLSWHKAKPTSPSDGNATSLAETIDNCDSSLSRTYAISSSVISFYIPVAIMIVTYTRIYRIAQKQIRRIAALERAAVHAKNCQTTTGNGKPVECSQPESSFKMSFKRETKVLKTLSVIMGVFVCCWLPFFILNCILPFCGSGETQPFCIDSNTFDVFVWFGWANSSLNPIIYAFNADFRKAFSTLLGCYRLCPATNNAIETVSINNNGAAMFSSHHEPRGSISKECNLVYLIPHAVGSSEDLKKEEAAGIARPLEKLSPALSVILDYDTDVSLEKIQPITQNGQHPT

Experiment [2] relates to 5-hydroxytryptamine receptor 2C (pig). In words: NVS_GPCR_p5HT2C: NovaScreen (NVS) G Protein-Coupled Receptor Assay for pig Serotonin, 5-Hydroxytryptamine Receptor 2C (5HT2C) (AID 2283288). The method, boiled down: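 Radioligand displacement on membranes from pig choroid plexus, detected by filter scintillation counting after 1 h. Tested first at a single 25 uM in duplicate, then in concentration-response for actives; DMSO served as baseline.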

Experiment [3] has as its target human Neurokinin, NK2 Receptor, TACR2 (gene 6865) (UniProt P21452). In words: NVS_GPCR_hNK2: NovaScreen (NVS) G Protein-Coupled Receptor Assay for human Neurokinin, NK2 Receptor (AID 2283278).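 Also: actives reduce bound radioligand signal relative to DMSO baseline.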 The method, boiled down: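 Filter-based scintillation counting measured radioligand bound to receptor extracted from CHO cells, 4 hours after compound addition. Chemicals screened first at 25 uM in duplicate, with actives retested in concentration series relative to DMSO.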

Experiment [4] addresses human Thromboxane A2 Receptor (TXA2), TBXA2R (gene 6915) (UniProt P21731). Put plainly: NVS_GPCR_hTXA2: NovaScreen (NVS) G Protein-Coupled Receptor Assay for human Thromboxane A2 Receptor (TXA2) (AID 2283282).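 Also: actives reduce bound radioligand signal relative to DMSO baseline.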 The method, boiled down: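 Human platelet-derived receptor preparation incubated with test chemical and radiolabelled ligand for 1 hour, cell-free. Bound label was separated by filtration and counted; displacement relative to DMSO controls gave activity, screened at 25 uM, then titrated.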

For experiment [5], the target named is human Opioid Receptor Mu (Opiate Mu), OPRM1 (gene 4988) (UniProt P35372). Put plainly: NVS_GPCR_hOpiate_mu: NovaScreen (NVS) G Protein-Coupled Receptor Assay for human Opioid Receptor Mu (Opiate Mu) (AID 2283290).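 Also: hits lower bound tracer signal versus DMSO meaning displacement of the ligand.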 The method, boiled down:
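CHO-derived receptor protein, cell-free; radioligand displacement, filtration + scintillation counting, read at 2.5 h. DMSO = negative control/baseline. Primary: 25 uM single conc, duplicate; secondary: concentration series.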

For experiment [6], the target named is Muscarinic acetylcholine receptor M2 (Homo sapiens) (UniProt P08172). Put plainly: NVS_GPCR_hM2: NovaScreen (NVS) G Protein-Coupled Receptor Assay for human Muscarinic, M2 Receptor (AID 2283273). In a few lines: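 Radioligand competition binding, cell-free, receptor from CHO; 1 h incubation; scintillation detection. Primary testing at 25 uM in duplicate.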
Chain of Muscarinic acetylcholine receptor M2 (Homo sapiens) (P08172 whole entry, looked up): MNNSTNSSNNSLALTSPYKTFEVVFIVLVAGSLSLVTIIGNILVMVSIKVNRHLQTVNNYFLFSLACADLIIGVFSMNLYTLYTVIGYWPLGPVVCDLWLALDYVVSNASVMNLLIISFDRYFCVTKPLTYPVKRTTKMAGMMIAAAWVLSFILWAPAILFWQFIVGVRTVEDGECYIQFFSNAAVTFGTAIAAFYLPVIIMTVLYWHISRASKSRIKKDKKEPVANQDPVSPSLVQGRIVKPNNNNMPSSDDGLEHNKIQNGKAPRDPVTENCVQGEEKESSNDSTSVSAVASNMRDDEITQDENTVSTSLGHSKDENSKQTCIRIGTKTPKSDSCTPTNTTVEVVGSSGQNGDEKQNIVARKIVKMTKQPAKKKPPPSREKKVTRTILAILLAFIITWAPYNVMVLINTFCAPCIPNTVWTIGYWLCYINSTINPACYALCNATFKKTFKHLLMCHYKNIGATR

In experiment [7] the target is human Orphanin, Opioid Related Nociceptin Receptor 1 (ORL1), OPRL1 (gene 4987) (UniProt P41146). In words: NVS_GPCR_hORL1: NovaScreen (NVS) G Protein-Coupled Receptor Assay for human Orphanin, Opioid Related Nociceptin Receptor 1 (ORL1) (AID 2283283). In a few lines:
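Cell-free binding using HEK293-derived receptor protein: radioligand displacement measured by filter scintillation 1 hour after dosing. Primary testing at 25 uM in duplicate, followed by singleton concentration series up to 50 uM; DMSO served as negative control.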

Experiment [8] addresses human Adrenergic, Beta 1 Receptor (Adrb1), ADRB1 (gene 153) (UniProt P08588). Put plainly: NVS_GPCR_hAdrb1: NovaScreen (NVS) G Protein-Coupled Receptor Assay for human Adrenergic, Beta 1 Receptor (Adrb1) (AID 2283258). The method, boiled down:
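Membranes/protein extracted from human neuroepithelioma cells, radioligand competition binding read by filtration and scintillation 2 h post-dose. Single 25 uM duplicate screen, then concentration-response follow-up; DMSO as negative control.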

Experiment [9] addresses human Adrenergic, Alpha 2c Receptor (Adra2C), ADRA2C (gene 152) (UniProt P18825). In words: NVS_GPCR_hAdra2C: NovaScreen (NVS) G Protein-Coupled Receptor Assay for human Adrenergic, Alpha 2c Receptor (Adra2C) (AID 2283259). The method, boiled down:
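Screened first in duplicate at 25 uM, with actives then run as concentration series. Membranes from Sf9 cells were exposed for 1 h, and displacement of radioligand was counted after filtration, using DMSO as baseline.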

For experiment [10], the target named is human Dopamine Receptor D4.4 (DRD4.4), DRD4 (gene 1815) (UniProt P21917). Put plainly: NVS_GPCR_hDRD4.4: NovaScreen (NVS) G Protein-Coupled Receptor Assay for human Dopamine Receptor D4.4 (DRD4.4) (AID 2283264). The method, boiled down: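 Filter-binding assay with a tritiated or iodinated ligand, cell-free receptor prepared from CHO, 1 hour. Loss of bound radioactivity versus DMSO; single 25 uM duplicate screen, then concentration-response for actives.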

Experiment [11] has as its target human Dopamine Receptor D2 (DRD2), DRD2 (gene 1813) (UniProt P14416). Put plainly: NVS_GPCR_hDRD2s: NovaScreen (NVS) G Protein-Coupled Receptor Assay for human Dopamine Receptor D2 (DRD2) (AID 2283266). The method, boiled down:
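Test compound (25 uM, duplicate in the primary screen; concentration series at follow-up) competed with radioligand for human DRD2 in CHO-derived membrane protein. Filter-based scintillation counting was done 1.5 hours after dosing, with loss of signal analysed against DMSO.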

Experiment [12] concerns the target human Histamine 1 Receptor (H1), HRH1 (gene 3269) (UniProt P35367). Put plainly: NVS_GPCR_hH1: NovaScreen (NVS) G Protein-Coupled Receptor Assay for human Histamine 1 Receptor (H1) (AID 2283268). In a few lines:
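Filter-based scintillation detection of radioligand binding to human H1, 1 h incubation; chemicals screened in duplicate at 25 uM, then concentration-response; signal loss relative to DMSO taken as activity.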

Experiment [13] has as its target Muscarinic acetylcholine receptor M3 (Homo sapiens) (UniProt P20309). In words: NVS_GPCR_hM3: NovaScreen (NVS) G Protein-Coupled Receptor Assay for human Muscarinic, M3 Receptor (AID 2283272). In a few lines: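 Radioligand displacement binding on human M3 receptor in CHO-derived membranes, 1 h incubation, filter-based scintillation counting. Primary screen in duplicate at 25 uM; actives followed up in concentration series; loss of signal versus DMSO.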

The target in experiment [14] is Muscarinic acetylcholine receptor M5 (Homo sapiens) (UniProt P08912). Put plainly: NVS_GPCR_hM5: NovaScreen (NVS) G Protein-Coupled Receptor Assay for human Muscarinic, M5 Receptor (AID 2283275). In a few lines:
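Chemicals passing a primary duplicate screen at 25 uM were run as singleton concentration series, maximum 50 uM. Displacement of a specific radioligand from CHO-extracted receptor was read by filter scintillation after 1 h, relative to DMSO.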

The target of experiment [15] is human Opioid Receptor Delta 1 (Opiate D1), OPRD1 (gene 4985) (UniProt P41143). In words: NVS_GPCR_hOpiate_D1: NovaScreen (NVS) G Protein-Coupled Receptor Assay for human Opioid Receptor Delta 1 (Opiate D1) (AID 2283280). In a few lines:
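Membrane preparations from CHO cells bearing the human receptor were incubated 1 h with test chemical, and bound radioligand was counted after filtration. Actives from 25 uM duplicate screening were retested in concentration-response.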

Experiment [16] deals with human Purinergic Receptor P2Y, P2RY1 (gene 5028) (UniProt P47900). In words: NVS_GPCR_hPY2: NovaScreen (NVS) G Protein-Coupled Receptor Assay for human Purinergic Receptor P2Y (AID 2283281). In a few lines: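 Filtration scintillation readout of radioligand displacement on U937 extract, measured 1 h post-dosing. Single 25 uM duplicate screen, then singleton concentration series to 50 uM for chemicals passing threshold; DMSO as baseline.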
Chain of human Purinergic Receptor P2Y, P2RY1 (gene 5028) (P47900 whole entry, looked up): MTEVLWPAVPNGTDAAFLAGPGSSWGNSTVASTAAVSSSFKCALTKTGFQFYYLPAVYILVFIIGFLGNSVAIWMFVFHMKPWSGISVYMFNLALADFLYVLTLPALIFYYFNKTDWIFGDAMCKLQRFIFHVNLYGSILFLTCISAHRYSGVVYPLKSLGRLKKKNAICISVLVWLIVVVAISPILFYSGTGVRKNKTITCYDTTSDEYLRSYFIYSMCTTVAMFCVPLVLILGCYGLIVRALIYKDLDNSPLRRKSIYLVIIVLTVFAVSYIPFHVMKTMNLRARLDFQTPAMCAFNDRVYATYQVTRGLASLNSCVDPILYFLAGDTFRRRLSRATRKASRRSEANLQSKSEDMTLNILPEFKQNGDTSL

Experiment [17] relates to rat Adrenergic, Alpha 1B Receptor (Adra1B), gene 24173. Put plainly: NVS_GPCR_rAdra1B: NovaScreen (NVS) G Protein-Coupled Receptor Assay for rat Adrenergic, Alpha 1B Receptor (Adra1B) (AID 2283297). In a few lines:
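Filter-binding radioligand competition on membranes from rat liver, read after 1 h by scintillation counting. Single-concentration duplicate screen at 25 uM, followed by concentration-response on actives, normalised to DMSO.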

Records with an inconclusive call do not appear. Activity calls are given as the source filed them. The calls were made as follows: active = hit-call score of the fitted dose curve at least 0.9, where 1 is the maximum; inconclusive = response in the unintended direction; inactive = score below 0.9.

Chain of human Thromboxane A2 Receptor (TXA2), TBXA2R (gene 6915) (P21731 whole entry, looked up): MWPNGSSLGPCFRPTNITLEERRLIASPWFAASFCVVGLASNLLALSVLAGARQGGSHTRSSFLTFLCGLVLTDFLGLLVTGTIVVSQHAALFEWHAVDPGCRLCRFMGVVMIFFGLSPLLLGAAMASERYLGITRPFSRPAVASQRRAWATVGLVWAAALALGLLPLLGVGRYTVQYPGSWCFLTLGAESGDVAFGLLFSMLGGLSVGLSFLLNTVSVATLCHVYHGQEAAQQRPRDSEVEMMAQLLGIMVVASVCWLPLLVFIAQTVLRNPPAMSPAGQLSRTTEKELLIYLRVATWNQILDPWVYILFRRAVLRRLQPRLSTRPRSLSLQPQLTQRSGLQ
Chain of human Neurokinin, NK2 Receptor, TACR2 (gene 6865) (P21452 whole entry, looked up): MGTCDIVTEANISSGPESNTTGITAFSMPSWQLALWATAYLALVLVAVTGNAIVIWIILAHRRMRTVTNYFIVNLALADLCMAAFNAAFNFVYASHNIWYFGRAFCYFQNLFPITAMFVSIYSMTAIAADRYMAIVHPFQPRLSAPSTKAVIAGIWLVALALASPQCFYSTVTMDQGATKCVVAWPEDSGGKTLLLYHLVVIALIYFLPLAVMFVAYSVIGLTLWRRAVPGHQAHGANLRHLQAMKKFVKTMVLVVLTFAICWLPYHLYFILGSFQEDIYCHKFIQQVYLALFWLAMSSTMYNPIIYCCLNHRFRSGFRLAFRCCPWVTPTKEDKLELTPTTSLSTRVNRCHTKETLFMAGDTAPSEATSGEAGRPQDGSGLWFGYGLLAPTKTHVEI
Chain of human Opioid Receptor Mu (Opiate Mu), OPRM1 (gene 4988) (P35372 whole entry, looked up): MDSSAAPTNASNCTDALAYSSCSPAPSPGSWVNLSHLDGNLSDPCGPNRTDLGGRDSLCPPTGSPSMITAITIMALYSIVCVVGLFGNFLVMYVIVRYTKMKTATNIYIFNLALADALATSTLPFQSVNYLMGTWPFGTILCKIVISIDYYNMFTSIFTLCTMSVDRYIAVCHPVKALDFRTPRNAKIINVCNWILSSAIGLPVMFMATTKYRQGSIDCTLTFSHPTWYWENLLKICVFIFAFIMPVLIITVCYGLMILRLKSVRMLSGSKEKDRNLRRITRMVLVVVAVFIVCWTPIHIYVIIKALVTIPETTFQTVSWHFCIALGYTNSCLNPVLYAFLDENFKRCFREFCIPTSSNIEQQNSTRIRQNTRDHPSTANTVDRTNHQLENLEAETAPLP
Chain of Muscarinic acetylcholine receptor M5 (Homo sapiens) (P08912 whole entry, looked up): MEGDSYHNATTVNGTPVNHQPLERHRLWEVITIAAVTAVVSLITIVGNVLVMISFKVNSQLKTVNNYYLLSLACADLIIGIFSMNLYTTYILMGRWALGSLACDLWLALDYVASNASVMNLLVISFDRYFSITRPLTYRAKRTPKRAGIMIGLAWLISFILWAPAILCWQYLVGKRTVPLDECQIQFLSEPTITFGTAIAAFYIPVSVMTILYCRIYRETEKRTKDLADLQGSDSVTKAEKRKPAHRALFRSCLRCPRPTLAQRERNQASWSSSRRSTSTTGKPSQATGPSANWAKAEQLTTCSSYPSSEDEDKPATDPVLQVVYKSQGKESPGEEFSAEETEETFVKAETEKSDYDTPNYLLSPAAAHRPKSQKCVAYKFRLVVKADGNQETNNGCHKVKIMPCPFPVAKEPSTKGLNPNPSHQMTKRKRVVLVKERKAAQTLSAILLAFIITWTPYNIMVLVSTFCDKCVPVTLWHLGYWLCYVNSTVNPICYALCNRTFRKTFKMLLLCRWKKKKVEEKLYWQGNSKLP
Chain of human Adrenergic, Alpha 2c Receptor (Adra2C), ADRA2C (gene 152) (P18825 whole entry, looked up): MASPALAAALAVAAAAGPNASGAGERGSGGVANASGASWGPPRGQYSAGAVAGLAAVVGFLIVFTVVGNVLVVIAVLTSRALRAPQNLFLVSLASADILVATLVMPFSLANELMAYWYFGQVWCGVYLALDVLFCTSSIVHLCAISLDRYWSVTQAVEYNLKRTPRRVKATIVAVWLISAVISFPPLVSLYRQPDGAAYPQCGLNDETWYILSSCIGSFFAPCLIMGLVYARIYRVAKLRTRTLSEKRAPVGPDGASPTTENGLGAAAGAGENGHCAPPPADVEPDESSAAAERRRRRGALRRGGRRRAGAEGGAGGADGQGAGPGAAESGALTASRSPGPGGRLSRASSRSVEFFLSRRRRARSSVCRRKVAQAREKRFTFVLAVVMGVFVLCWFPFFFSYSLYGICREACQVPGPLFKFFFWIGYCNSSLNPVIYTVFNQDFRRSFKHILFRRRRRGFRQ
Chain of human Dopamine Receptor D2 (DRD2), DRD2 (gene 1813) (P14416 whole entry, looked up): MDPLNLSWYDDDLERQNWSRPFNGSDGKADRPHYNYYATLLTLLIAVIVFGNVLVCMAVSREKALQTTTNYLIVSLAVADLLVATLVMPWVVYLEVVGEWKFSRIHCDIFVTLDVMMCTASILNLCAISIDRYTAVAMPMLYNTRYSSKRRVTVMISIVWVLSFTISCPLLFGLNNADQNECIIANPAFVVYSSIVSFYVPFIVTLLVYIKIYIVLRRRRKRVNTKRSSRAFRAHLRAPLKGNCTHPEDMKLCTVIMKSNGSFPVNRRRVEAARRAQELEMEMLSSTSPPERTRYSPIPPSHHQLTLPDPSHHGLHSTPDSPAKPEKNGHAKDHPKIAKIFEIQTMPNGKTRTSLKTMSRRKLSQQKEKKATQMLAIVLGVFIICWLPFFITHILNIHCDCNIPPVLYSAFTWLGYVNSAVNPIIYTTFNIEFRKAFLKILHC
Chain of human Opioid Receptor Delta 1 (Opiate D1), OPRD1 (gene 4985) (P41143 whole entry, looked up): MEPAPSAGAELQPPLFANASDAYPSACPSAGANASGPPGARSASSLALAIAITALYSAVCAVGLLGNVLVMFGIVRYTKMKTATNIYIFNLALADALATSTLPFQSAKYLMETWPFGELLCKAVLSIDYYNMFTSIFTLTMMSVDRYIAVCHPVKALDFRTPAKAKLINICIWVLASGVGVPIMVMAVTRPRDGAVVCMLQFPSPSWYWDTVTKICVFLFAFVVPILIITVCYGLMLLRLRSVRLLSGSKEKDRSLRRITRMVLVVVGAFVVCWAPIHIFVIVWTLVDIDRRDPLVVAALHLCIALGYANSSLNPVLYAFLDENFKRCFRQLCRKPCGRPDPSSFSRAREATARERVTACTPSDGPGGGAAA
Chain of human Adrenergic, Beta 1 Receptor (Adrb1), ADRB1 (gene 153) (P08588 whole entry, looked up): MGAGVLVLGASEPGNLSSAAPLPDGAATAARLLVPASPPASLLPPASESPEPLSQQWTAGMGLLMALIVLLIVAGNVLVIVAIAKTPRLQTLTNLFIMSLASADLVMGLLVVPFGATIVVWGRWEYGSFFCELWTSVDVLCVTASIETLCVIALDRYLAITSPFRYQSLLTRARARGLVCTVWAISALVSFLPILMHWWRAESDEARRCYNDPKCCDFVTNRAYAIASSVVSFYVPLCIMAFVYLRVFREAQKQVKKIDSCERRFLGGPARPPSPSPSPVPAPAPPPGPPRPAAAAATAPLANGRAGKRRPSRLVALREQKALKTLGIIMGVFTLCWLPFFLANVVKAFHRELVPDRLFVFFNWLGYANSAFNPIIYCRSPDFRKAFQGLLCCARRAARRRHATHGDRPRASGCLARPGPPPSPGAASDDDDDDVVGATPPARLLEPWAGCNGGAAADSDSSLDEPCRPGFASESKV

Turning to `CC(C=O)Cc1ccc2c(c1)OCO2` (centres undefined), in [1], the compound was classed as inactive.
In the case of `Oc1cc(Cl)c(Cl)cc1Cl`, the AC50 in [2] is 10.2 µM (active).
On to `[Cl][Sn]([c]1ccccc1)([c]1ccccc1)[c]1ccccc1`, for which the AC50 in experiment [1] is 0.6 µM (active); in [3], 2.13 µM (active); in experiment [4], 1.29 µM (active); in experiment [5] it was 0.664 µM (active).
For `BrCCCCBr`, the compound was called inactive in experiment [6].
As to `O=c1oc2ccccc2c(O)c1C(CC(O)c1ccc(-c2ccc(Br)cc2)cc1)c1ccccc1` (centres undefined), the AC50 was 23.9 µM (active) in experiment [3], 12.2 µM (active) in experiment [4] and 13.7 µM (active) in [5].
With `CN(C)C(=S)S`, the AC50 in [3] is 4 µM (active); in [7], 25 µM (active); in experiment [5] it was 6.66 µM (active).
As for `CCOC(=O)CCN(SN(C)C(=O)Oc1cccc2c1OC(C)(C)C2)C(C)C`, the result in [3] was inactive.
As to `O=C1C=CC(=O)c2ccccc21`, the AC50 in [1] was 4.98 µM (active); in [3], 1.1 µM (active).
For the compound `Brc1c(Br)c(Br)c(Oc2c(Br)c(Br)c(Br)c(Br)c2Br)c(Br)c1Br`, the result in experiment [1] was inactive.
Consider `CCOP(=S)(OCC)SCS(=O)(=O)C(C)(C)C`, for which, in experiment [4], the compound was called inactive.
For the compound `Nc1ccc(N)cc1`, the results for the half-maximal activity concentration (AC50) in experiment [6] and in experiment [3] were 9.36 µM (active) and 5.13 µM (active), respectively.
As to `CCCCCCCCCCCCc1cccc(S(=O)(=O)O)c1`, the AC50 in experiment [8] was 9.54 µM (active); in experiment [9], 6.82 µM (active); in [10], 13.6 µM (active); in [11], 22.5 µM (active); in [12], 25.4 µM (active); in [1] it was 7.44 µM (active). The AC50 in experiment [13] is 16.3 µM (active); in experiment [14] it was 28.4 µM (active); in experiment [15] it was 11.8 µM (active); in experiment [4], 8.31 µM (active); in [5], 14.4 µM (active); in experiment [17], 22.5 µM (active). Besides, the result in experiment [3] and in [16] was inactive.
